What is called Kd is the equilibrium constant for the complex coming apart. Lower therefore signals a tighter complex.
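Further: kd values determined as follow-up on hits from a single-replicate KINOMEscan panel screen.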

In one experiment the test system is CSNK1E.
As to `CSc1nn2c(=O)cc(N3CCOCC3)nc2n1Cc1cccc(Cl)c1Cl` [GSK2347225], the Kd is above 10000 nM.
`CNc1nccc(-c2c(-c3ccc(F)cc3)ncn2C2CCN(C)CC2)n1` [SB-222903] returned a Kd of 17 nM.
Same read-out and setting: with `CN1CCC(n2cnc(-c3ccc(F)cc3)c2-c2ccnc(NC3CCNCC3)n2)CC1` [SB-229482] the figure was 210 nM; with `CC(C)N1CCC(n2cnc(-c3ccc(F)cc3)c2-c2ccnc(N)n2)CC1` [SB-223132], 230 nM; with `CCc1nc(-c2cccc(C)c2)c(-c2ccnc(NC(=O)c3ccccc3)c2)s1`, 880 nM.
The same measure, in the same setting: in the case of `O=C(NCCCN1CCCC1=O)c1cnc(NCc2cc(Cl)ccc2Cl)nc1NC1CCNCC1` it was 230 nM; in that of `Fc1ccc(-c2ncn(CCCNCc3ccccc3)c2-c2ccncc2)cc1`, 130 nM.

The subject of a further experiment is DDR1.
In turn, `COc1ccc(NC(=O)Nc2ccc(C)c(-c3ccc(C(=O)Nc4ccncc4)cc3)c2)cc1` [GSK1398475] displayed a Kd of 860 nM. In other words, the sub-micromolar range.
On the same count and under the same terms, with `Cn1ccc2ncnc(Oc3ccc(NC(=O)Nc4cccnc4)c(Cl)c3)c21` the figure was 57 nM; with `Cc1ccc(NC(=O)c2cccc(C#N)c2)cc1-c1ccc(C(=O)Nc2ccncc2)cc1` [GSK1398463], 22 nM.
